Data on 29 compounds can be found in PubChem BioAssay (EPA / NIEHS).

More than one record can exist for a structure, and the calls need not agree. Active and inactive are the calls of the source. Rule for the calls: active = hit-call score of the fitted dose curve at least 0.9, where 1 is the maximum; inactive = score below 0.9.

Read-out in experiment [1]: Cytochrome P450 (CYP1A1), CYP1A1 (gene 1543)
As to the kind of experiment: LTEA_HepaRG_CYP1A1: Life Technologies and Expression Analysis (LTEA) Assay for Cytochrome P450 (CYP1A1) using HepaRG (AID 2283454). As to conditions: mRNA level, 48 h; actives raise or lower the signal. An outline of the steps:
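qRT-PCR read-out: CYP1A1 transcript normalized to three housekeeping genes, fitted bidirectionally against 0.5% DMSO vehicle baseline. Human HepaRG cells, 48 h chemical exposure, 8-point half-log series topping at 100 uM.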

Read-out in experiment [2]: CFLAR gene, CFLAR (gene 8837)
As to the kind of experiment: LTEA_HepaRG_CFLAR: Life Technologies and Expression Analysis (LTEA) Assay for CFLAR gene using HepaRG (AID 2283455). The following applies: mRNA level, 48 h; actives raise or lower the signal. An outline of the steps:
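Gain- or loss-of-signal changes in CFLAR transcript were fitted bidirectionally relative to 0.5% DMSO. Cells (HepaRG, duplicate wells) were dosed for 48 h across eight half-log concentrations topping at 100 uM; quantitation by TaqMan qRT-PCR.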

Read-out in experiment [3]: growth arrest and DNA damage 45 (GADD45A), GADD45A (gene 1647)
As to the kind of experiment: LTEA_HepaRG_GADD45A: Life Technologies and Expression Analysis (LTEA) Assay for growth arrest and DNA damage 45 (GADD45A) using HepaRG (AID 2283458). The following applies: mRNA level, 48 h; actives raise or lower the signal. An outline of the steps:
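HepaRG, 48 h exposure, 8 conc. (top 100 uM, half-log steps), 0.5% DMSO vehicle, duplicates. Read-out: qRT-PCR mRNA level, housekeeping-normalized (ACTB/GAPDH/POLR2A). Curves fit bidirectionally vs DMSO baseline.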

Read-out in experiment [4]: Forkhead box O3 (FOXO3), FOXO3 (gene 2309)
Nature of the experiment: LTEA_HepaRG_FOXO3: Life Technologies and Expression Analysis (LTEA) Assay for Forkhead box O3 (FOXO3) using HepaRG (AID 2283459). As to conditions: mRNA level, 48 h; actives raise or lower the signal. An outline of the steps: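 Gene-expression endpoint: FOXO3 transcript level by qRT-PCR in HepaRG cultures treated 48 h with chemicals up to 100 uM (half-log, 0.5% DMSO vehicle).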

Read-out in experiment [5]: ABC Transporter (ABCB1), ABCB1 (gene 5243)
As to the kind of experiment: LTEA_HepaRG_ABCB1: Life Technologies and Expression Analysis (LTEA) Assay for ABC Transporter (ABCB1) using HepaRG (AID 2283460). As to conditions: mRNA level, 48 h; actives raise or lower the signal. An outline of the steps: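 Human liver HepaRG line treated 48 h with up to 100 uM compound (eight half-log points, 0.5% DMSO); ABCB1 mRNA change fitted bidirectionally against DMSO controls.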

Read-out in experiment [6]: ABC Transporter (ABCC3), ABCC3 (gene 8714)
As to the kind of experiment: LTEA_HepaRG_ABCC3: Life Technologies and Expression Analysis (LTEA) Assay for ABC Transporter (ABCC3) using HepaRG (AID 2283462). As to conditions: mRNA level, 48 h; actives raise or lower the signal. An outline of the steps:
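qRT-PCR read-out of ABCC3 transcript, normalized to three housekeeping genes (ACTB, GAPDH, POLR2A), after 48 h chemical exposure of human HepaRG cells. Eight half-log concentrations, highest 100 uM, in 0.5% DMSO; gain or loss fitted relative to DMSO baseline.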

Read-out in experiment [7]: ABC Transporter (ABCB11), ABCB11 (gene 8647)
As to the kind of experiment: LTEA_HepaRG_ABCB11: Life Technologies and Expression Analysis (LTEA) Assay for ABC Transporter (ABCB11) using HepaRG (AID 2283463). The following applies: mRNA level, 48 h; actives raise or lower the signal. An outline of the steps: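 Using HepaRG cultures held in 0.5% DMSO, chemicals were tested at half-log dilutions from 100 uM for 48 h. Induction or suppression of ABCB11 mRNA, normalized to ACTB, GAPDH and POLR2A, was fitted bidirectionally against vehicle.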

Experiment [8] is described as follows: CEETOX_H295R_TESTO: CeeTox H295R High-throughput Steroidogenesis Assay for Testosterone (TESTO) (AID 2283457).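 For AC50: cells exposed to chemicals for 48 h before medium collection.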 As to conditions: actives raise or lower the signal. An outline of the steps:
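Readout: testosterone quantified by HPLC-MS/MS (C18, ESI positive) after MTBE liquid-liquid extraction of culture medium. Cells were H295R, 48 h chemical exposure per OECD 456 with modifications. Gain or loss of signal fitted relative to DMSO.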

Read-out in experiment [9]: Forkhead box O1 (FOXO1), FOXO1 (gene 2308)
As to the kind of experiment: LTEA_HepaRG_FOXO1: Life Technologies and Expression Analysis (LTEA) Assay for Forkhead box O1 (FOXO1) using HepaRG (AID 2283456). As to conditions: mRNA level, 48 h; actives raise or lower the signal. An outline of the steps:
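Using one lot of HepaRG hepatic cells kept in 0.5% DMSO, the team applied test chemicals in duplicate, half-log dilutions from 100 uM, for 48 h. Expression, normalised to ACTB/GAPDH/POLR2A, was compared with vehicle in either direction.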

Read-out in experiment [10]: growth arrest and DNA damage 45 (GADD45B), GADD45B (gene 4616)
As to the kind of experiment: LTEA_HepaRG_GADD45B: Life Technologies and Expression Analysis (LTEA) Assay for growth arrest and DNA damage 45 (GADD45B) using HepaRG (AID 2283461). As to conditions: mRNA level, 48 h; actives raise or lower the signal. An outline of the steps:
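qRT-PCR read-out (Fluidigm TaqMan, housekeeping-normalized) of mRNA change in human HepaRG cells after 48 h chemical exposure; 8-point curve, top 100 uM, half-log steps, 0.5% DMSO vehicle; gain or loss fitted relative to DMSO baseline.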

In the case of `CCN(CC)C(=O)c1cccc(C)c1`, the AC50 in experiment [1] was 50 µM (active). Moreover, the outcome in [2], in [3], in experiment [4], in experiment [5], in experiment [6] and in [7] was inactive.
As for `CCNc1nc(N)nc(Cl)n1`, the call in [1], in experiment [2], in experiment [3], in experiment [4], in experiment [5] and in [6] was inactive. Moreover, in experiment [7], the outcome was inactive.
With `COCCO`, the outcome in experiment [2], in experiment [3], in experiment [4], in experiment [5], in [6] and in experiment [7] was inactive.
Take `CC(C)(c1ccc(O)cc1)c1ccc(O)cc1`: the result in experiment [2], in [8], in [3], in experiment [4], in [5] and in [6] was inactive. In addition, the call in experiment [7] was inactive. The AC50 in experiment [8] was 3.57 µM (active); in experiment [5], 50 µM (active).
Take `CCCCCOC(=O)COc1cc(N2C(=O)C3=C(CCCC3)C2=O)c(F)cc1Cl`: the result in experiment [2], in experiment [3], in experiment [4], in experiment [5], in experiment [6] and in experiment [7] was inactive.
For `CCCN(CCC)c1c([N+](=O)[O-])cc(C(F)(F)F)c(N)c1[N+](=O)[O-]`, the result in [2], in [9], in [3] and in experiment [6] was inactive. Besides, the AC50 was 50 µM (active) in [4], 18 µM (active) in experiment [5] and 22 µM (active) in experiment [7].
For the compound `O=C(O)C1(C(=O)Nc2ccc(Cl)cc2Cl)CC1`, the call in [2], in experiment [4] and in experiment [6] was inactive. In addition, the values for the AC50 in experiment [3], in experiment [5] and in experiment [7] were 80.7 µM (active), 50 µM (active) and 61 µM (active), respectively.
For the compound `O=C(O)c1ccccc1`, the call in experiment [2], in experiment [3], in [4], in [5], in [6] and in [7] was inactive.
`COC(=O)CSc1cc(N=c2sc(=O)n3n2CCCC3)c(F)cc1Cl`: the outcome in experiment [2], in [3], in [4], in [6] and in [7] was inactive. For the same compound, the AC50 in experiment [5] is 25.6 µM (active).
Consider `CCCOC(=O)NCCCN(C)C`, for which the result in [2], in [3], in [4], in experiment [5], in experiment [6] and in experiment [7] was inactive.
Consider `N#CSCSc1nc2ccccc2s1`, for which the call in experiment [2], in experiment [3], in experiment [4], in experiment [5] and in experiment [6] was inactive. In addition, the AC50 in experiment [7] is 63.3 µM (active).
Turning to `CCSC(=O)N(CC(C)C)CC(C)C`, the compound was called inactive in experiment [2], in experiment [3], in [4], in [5], in experiment [6] and in [7].
Consider `c1ccc(Nc2ccccc2)cc1`, for which the compound was classed as inactive in [2], in experiment [3], in experiment [4], in [5], in experiment [6] and in experiment [7].
Turning to `CCC(C)OC(=O)N1CCCCC1CCO` (configuration not stated), the call in experiment [2], in experiment [3], in [4], in [5], in [6] and in experiment [7] was inactive.
On to `c1ccc2[nH]c(-c3cscn3)nc2c1`, for which the call in [2], in experiment [8], in [3], in [4], in [5] and in experiment [6] was inactive. The call in [7] was inactive.
Regarding `CCOC(=O)C(C)Oc1ccc(Oc2cnc3cc(Cl)ccc3n2)cc1` (configuration not stated), the call in experiment [2], in experiment [3], in [4], in experiment [5] and in experiment [6] was inactive. The AC50 in experiment [7] was 1.93 µM (active).
Take `CC(=O)[C@H]1CC[C@H]2[C@@H]3CCC4=CC(=O)CC[C@]4(C)[C@H]3CC[C@]12C`: the AC50 is 77.8 µM (active) in [2]; 47.8 µM (active) in experiment [3]; 79.3 µM (active) in experiment [5]; 30 µM (active) in experiment [10]; 28.2 µM (active) in experiment [6]; 58.5 µM (active) in [7]. The outcome in experiment [4] was inactive.
Take `CCCCOC(=O)C(C)Oc1ccc(Oc2ccc(C(F)(F)F)cn2)cc1` (configuration not stated): the compound was called inactive in experiment [2], in [3], in experiment [4], in experiment [5], in [6] and in experiment [7].
Regarding `CCOC(=O)C(C)Oc1ccc(Oc2nc3ccc(Cl)cc3o2)cc1` (configuration not stated), the call in experiment [2], in [3], in experiment [4], in experiment [5] and in experiment [6] was inactive. Besides, the AC50 in experiment [7] is 9.92 µM (active).
Turning to `S=C([S-])NCCNC(=S)[S-].[Mn+2]`, the AC50 was 3.43 µM (active) in experiment [2]; 5.52 µM (active) in experiment [3]; 3.51 µM (active) in [4]; 3.47 µM (active) in [5]; 5.56 µM (active) in experiment [10]; 2.06 µM (active) in experiment [6]. Besides, the AC50 in experiment [7] is 1.85 µM (active).
Turning to `CCOC(=O)c1ccc(O)cc1`, the call in experiment [2], in experiment [3], in experiment [4], in [5], in experiment [6] and in experiment [7] was inactive.
In the case of `CCCCC(CC)CN1C(=O)C2C3C=CC(C3)C2C1=O` (configuration not stated), the call in [2], in [3], in [4] and in experiment [10] was inactive. Also, the AC50 is 12.5 µM (active) in experiment [5], 50 µM (active) in experiment [6] and 89 µM (active) in experiment [7].
Consider `CC1(C)C(C=C(Cl)Cl)C1C(=O)OCc1cccc(Oc2ccccc2)c1` (configuration not stated), for which the compound was called inactive in experiment [2], in [3], in experiment [4], in experiment [5], in [10] and in experiment [6]. In experiment [7], the call was inactive.
Take `COC(=O)c1ccccc1C(=O)O`: the compound was classed as inactive in experiment [2], in experiment [3], in experiment [4], in experiment [5], in [6] and in [7].
Turning to `N[C@@H](Cc1cc(I)c(Oc2ccc(O)c(I)c2)c(I)c1)C(=O)O`, the compound was called inactive in experiment [2], in [3], in [4] and in experiment [6]. In addition, the AC50 in [5] was 73.3 µM (active); in [10], 7.94 µM (active); in experiment [7], 7.94 µM (active).
On to `C#CCOC(=O)[C@@H](C)Oc1ccc(Oc2ncc(Cl)cc2F)cc1`, for which the compound was classed as inactive in [2], in experiment [4], in experiment [5] and in experiment [6]. Besides, the figures for the AC50 in experiment [3] and in experiment [7] were 12.4 µM (active) and 5.03 µM (active), respectively.
For `Cc1nn(C)c(Oc2ccccc2)c1C=NOCc1ccc(C(=O)OC(C)(C)C)cc1`, the call in experiment [2] and in experiment [4] was inactive. The AC50 in [3] is 4.15 µM (active); in experiment [5] it was 9.19 µM (active); in experiment [6], 1.24 µM (active); in experiment [7] it was 3.08 µM (active).
On to `CCOC(=O)COc1cc(-n2ncc(C(F)(F)F)c(C)c2=O)c(F)cc1Cl`, for which the outcome in experiment [2], in experiment [3], in experiment [4], in experiment [5], in [10] and in experiment [6] was inactive. The outcome in [7] was inactive.
Take `C[C@]12CC[C@@H]3c4ccc(O)cc4C[C@@H](CCCCCCCCCS(=O)CCCC(F)(F)C(F)(F)F)[C@H]3[C@@H]1CC[C@@H]2O` (some centres not stated): the compound was classed as inactive in experiment [2] and in experiment [4]. The AC50 in experiment [3] is 0.105 µM (active); in [5], 27.8 µM (active); in experiment [6], 30.9 µM (active); in [7], 10.5 µM (active).

The AC50 is the concentration at which the activity in the assay is half-maximal.
